What all share (assay): PBM binding z-score (relative to random genomic background probes); higher = stronger binding; sequences stand for … in GC…GCGATTGACAGCGTAGAATGAAGG
In assay [1] the test system is PPARg:RXRa DBDmut IVT, anti-RXR (DBD mutation: RXRa K156A/R161A, NR concentration 270 nM, RXRa partner concentration 90 nM). In a few lines: (§1)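 Probes were double-stranded and carried 34-nt variable regions with direct-repeat seeds, single-nucleotide variants, half-site ablations and random human genomic background sequences, printed on custom Agilent 4×180K protein-binding microarrays. Arrays were incubated 1 h with ligand-free nuclear receptor dimers in PBS pH 7.4, 2% milk, 0.02% Triton X-100, 1 mM DTT, 0.2 mg/mL BSA and 0.4 mg/ml salmon testes DNA. Antibodies against each partner (one per run) detected binding, and scanned fluorescence was regression-normalized. Binding z-scores use the random background probes as reference.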

Assay [2] concerns PPARg:RXRa IVT, anti-PPARg (NR concentration 270 nM, RXRa partner concentration 90 nM). In outline: as §1
For assay [3], the system named is PPARg DBDmut:RXRa IVT, anti-PPARg (DBD mutation: PPARg1 K132A/R137A, NR concentration 270 nM, RXRa partner concentration 90 nM). In outline: as §1
The subject of assay [4] is PPARg DBDmut IVT, anti-PPARg (DBD mutation: PPARg1 K132A/R137A, NR concentration 270 nM). In a few lines:
as §1

For assay [5], the system named is PPARg homodimer (NR concentration 180 nM). In outline:
as §1

In assay [6] the test system is PXR:RXRa (NR concentration 270 nM, RXRa partner concentration 90 nM). In a few lines:
as §1

For assay [7], the system named is PXR homodimer (NR concentration 270 nM). In outline:
as §1

Assay [8] relates to RARa:RXR (NR concentration 270 nM, RXRa partner concentration 90 nM). In outline:
as §1

Assay [9] concerns RARa homodimer (NR concentration 270 nM). In a few lines:
as §1

In assay [10] the test system is RARb:RXRa (NR concentration 270 nM, RXRa partner concentration 90 nM). In outline: as §1
The test system of assay [11] is RARb homodimer (NR concentration 270 nM). In a few lines:
as §1

The test system of assay [12] is RARg:RXRa (NR concentration 270 nM, RXRa partner concentration 90 nM). In a few lines: as §1
The subject of assay [13] is RARg homodimer (NR concentration 270 nM). In outline: as §1
Assay [14] has as its system RXRa DBDmut IVT, anti-RXR (DBD mutation: RXRa K156A/R161A, NR concentration 90 nM). In outline:
as §1

In assay [15] the test system is RXRa homodimer (NR concentration 180 nM). In outline:
as §1

In assay [16] the test system is THRa:RXRa (NR concentration 90 nM, RXRa partner concentration 90 nM). In a few lines: as §1
For assay [17], the system named is THRa homodimer (NR concentration 90 nM). In a few lines: as §1
Assay [18] concerns VDR homodimer (NR concentration 270 nM). In outline:
as §1

As to GCGACTGGGGCAAAGCAGGTGACCATAAGGTTGG, the PBM binding z-score in [1] is 4.22; in [2], 3.65; in [3], -0.66; in [4], -0.849; in assay [5] it was 0.17; in assay [6], -0.318. Moreover, the PBM binding z-score in [7] was -0.7; in [8] it was 0.805; in [9], -0.538; in assay [10], 0.913; in [11], 0.982; in assay [12], 0.256. Besides, the PBM binding z-score is 0.536 in assay [13]; -0.884 in assay [14]; 0.188 in [15]; 2.88 in assay [16]; -0.094 in [17]; -0.886 in assay [18].
As for CCGACTGGGGCAGAGGTTACCATACTCAGTACGA, the PBM binding z-score in assay [1] was 3.08; in [2] it was 4.26; in assay [3], -0.117; in assay [4], -0.682; in [5] it was 1.22; in assay [6], 0.917. Moreover, the PBM binding z-score is -0.23 in [7]; 1.94 in [8]; -0.251 in [9]; 1.34 in assay [10]; 1.64 in assay [11]; 1.81 in assay [12]. Besides, the PBM binding z-score came to 1.16 in [13]; 0.0849 in [14]; 2.24 in assay [15]; 1.14 in assay [16]; 0.0259 in assay [17]; 0.131 in assay [18].
Turning to ATACCAAGGTGATCGTAAGGTCGTTGATACTAAC, the PBM binding z-score stood at 0.558 in [1]; 1.51 in [2]; 0.685 in assay [3]; 0.646 in [4]; 0.753 in [5]; 2.81 in [6]. Moreover, the PBM binding z-score in assay [7] was 1.42; in assay [8], 2.19; in [9], 0.841; in assay [10], 1.55; in [11], 2.01; in assay [12] it was 2.35. Moreover, the PBM binding z-score in assay [13] was 0.817; in [14], 0.559; in [15], 1.68; in [16] it was 3.44; in [17] it was 3.08; in assay [18], 2.23.
For the sequence TTAACAAGGTGAGCTGAGGTCGTTGATCCAACTC, the PBM binding z-score was 1.96 in assay [1]; 2.33 in assay [2]; -0.0875 in assay [3]; 0.378 in assay [4]; -0.141 in [5]; 4.89 in assay [6]. The PBM binding z-score in [7] was 0.519; in assay [8] it was 1.62; in [9], -0.64; in [10], 1.66; in [11], 1.42; in assay [12] it was 1.03. In addition, the PBM binding z-score worked out at 1.09 in assay [13]; 0.404 in [14]; 1.42 in [15]; 4.55 in [16]; 2.04 in assay [17]; 1.8 in [18].
Consider ATTTCTAGGTAAGACTCAGTTCAGTGAAGAACGC, for which the PBM binding z-score in assay [1] is 4.54; in assay [2], 2.6; in [3], 1.64; in assay [4] it was 1.76; in assay [5] it was 1.66; in assay [6], 1.39. The PBM binding z-score in [7] came to 1.8; in assay [8] it was 0.607; in assay [9], 2.29; in assay [10], 0.674; in assay [11] it was 0.518; in assay [12] it was 0.801. For the same sequence, the PBM binding z-score amounted to 0.283 in assay [13]; 0.956 in assay [14]; 0.351 in assay [15]; 0.941 in [16]; 0.851 in assay [17]; 2 in assay [18].
In the case of CGTCCAAAGTCAGCAGGTCAGTGAAAGCGACGTG, the PBM binding z-score in assay [1] is 0.261; in assay [2], 0.191; in assay [3] it was -0.441; in [4] it was -1.08; in assay [5] it was 0.985; in assay [6], 0.594. In addition, the PBM binding z-score in assay [7] was -0.2; in assay [8] it was 0.951; in assay [9] it was -0.229; in [10] it was 2.05; in assay [11], 2.43; in assay [12] it was 1.31. Moreover, the PBM binding z-score in assay [13] is 1.5; in assay [14], 0.597; in [15] it was 0.851; in [16], 1.05; in assay [17], 0.291; in assay [18], 0.0938.
As to TTACCACGGTGAGCTGAGGTCGTTGATCCAACTC, the PBM binding z-score in assay [1] was -0.205; in [2] it was 0.363; in assay [3] it was -0.296; in assay [4] it was -0.157; in assay [5], -0.455; in assay [6], 2.07. Besides, the PBM binding z-score in assay [7] was 0.241; in [8], 1.07; in assay [9] it was -0.639; in assay [10] it was 0.544; in assay [11], 0.63; in [12], 0.212. The PBM binding z-score is -0.116 in [13]; -0.00262 in [14]; 0.759 in assay [15]; 3.24 in assay [16]; 1.31 in assay [17]; 1.64 in assay [18].
Turning to CCTTACGGGTCACGAGGATATAGCACGACGAGCG, the PBM binding z-score amounted to 3.74 in assay [1]; 4.93 in assay [2]; 1.1 in assay [3]; 0.884 in [4]; 2.13 in assay [5]; 3.42 in assay [6]. Further, the PBM binding z-score in assay [7] was -0.093; in assay [8], 4.41; in assay [9], 1.37; in assay [10], 4.59; in assay [11] it was 3.37; in [12], 5.53. Further, the PBM binding z-score in assay [13] stood at 5.26; in [14], 0.944; in assay [15], 6.1; in assay [16] it was 3.16; in [17] it was 0.656; in assay [18] it was 0.89.

The record behind these values is the supplement of paper PMC6555819.
